# Measurements taken from the supplement of paper PMC8728848.
# About 410 targets per protein were measured; listed, in parts, are those with the strongest signals and a random draw of the rest.
# Experiments:
# Test in all cases: glycan array binding signal (z-score within array); higher = stronger binding
# Settings in all cases: glycan notation: IUPAC condensed, linker removed
# Fuc(a1-2)Gal(b1-3)GalNAc = target: Fuc(a1-2)Gal(b1-3)GalNAc
# How it was run: (§1)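 Glycan array data were curated from 3228 arrays in the Consortium for Functional Glycomics database and kept only where the protein sequence was available. Glycan names were converted to IUPAC-condensed notation, and columns mapping to the same glycan were averaged. The binding signal is a within-array Z-score, averaged across arrays of the same protein sequence at different concentrations or buffers and across linkers. Negative Z-scores can be read as non-binding.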
# [1] = target: Fuc(a1-2)Gal(b1-3)GalNAc(a1-3)[Fuc(a1-2)]Gal(b1-4)GlcNAc
# How it was run: as §1
# Fuc(a1-2)Gal(b1-3)GlcNAc = target: Fuc(a1-2)Gal(b1-3)GlcNAc
# How it was run: as §1
# [2] = target: Fuc(a1-2)Gal(b1-3)GlcNAc(b1-2)Man(a1-3)[Fuc(a1-2)Gal(b1-3)GlcNAc(b1-2)Man(a1-6)]Man(b1-4)GlcNAc(b1-4)GlcNAc
# How it was run: as §1
# [3] = target: Fuc(a1-2)Gal(b1-3)GlcNAc(b1-3)Gal(b1-4)Glc
# How it was run: as §1
# Fuc(a1-2)Gal(b1-4)Glc6S = target: Fuc(a1-2)Gal(b1-4)Glc6S
# How it was run: as §1
# [4] = target: Fuc(a1-2)Gal(b1-4)GlcNAc(b1-3)Gal(b1-4)GlcNAc(b1-2)Man(a1-3)[Fuc(a1-2)Gal(b1-4)GlcNAc(b1-3)Gal(b1-4)GlcNAc(b1-2)Man(a1-6)]Man(b1-4)GlcNAc(b1-4)GlcNAc
# How it was run: as §1
# [5] = target: Fuc(a1-2)[Gal(a1-3)]Gal(b1-3)GlcNAc
# How it was run: as §1
# [6] = target: Fuc(a1-2)[Gal(a1-3)]Gal(b1-3)GlcNAc(b1-2)Man(a1-3)[Fuc(a1-2)[Gal(a1-3)]Gal(b1-3)GlcNAc(b1-2)Man(a1-6)]Man(b1-4)GlcNAc(b1-4)GlcNAc
# How it was run: as §1
# [7] = target: Fuc(a1-2)[Gal(a1-3)]Gal(b1-4)GlcNAc
# How it was run: as §1
# [8] = target: Fuc(a1-2)[Gal(a1-3)]Gal(b1-4)[Fuc(a1-3)]Glc
# How it was run: as §1
# [9] = target: Fuc(a1-2)[GalNAc(a1-3)]Gal
# How it was run: as §1
# [10] = target: Fuc(a1-2)[GalNAc(a1-3)]Gal(b1-3)GalNAc(b1-3)Gal(a1-4)Gal(b1-4)Glc
# How it was run: as §1
# [11] = target: Fuc(a1-2)[GalNAc(a1-3)]Gal(b1-3)GlcNAc(b1-2)Man(a1-3)[Fuc(a1-2)[GalNAc(a1-3)]Gal(b1-3)GlcNAc(b1-2)Man(a1-6)]Man(b1-4)GlcNAc(b1-4)GlcNAc
# How it was run: as §1
# [12] = target: Fuc(a1-2)[GalNAc(a1-3)]Gal(b1-4)Glc
# How it was run: as §1
# [13] = target: Fuc(a1-3)[Gal(b1-4)]GlcNAc(b1-6)[Gal(b1-3)GlcNAc(b1-3)]Gal(b1-4)Glc
# How it was run: as §1
# Fuc(a1-4)GlcNAc = target: Fuc(a1-4)GlcNAc
# How it was run: as §1
# [14] = target: Gal(a1-3)Gal(b1-4)GlcNAc(b1-2)Man(a1-3)[Gal(a1-3)Gal(b1-4)GlcNAc(b1-2)Man(a1-6)]Man(b1-4)GlcNAc(b1-4)GlcNAc
# How it was run: as §1
# [15] = target: Gal(a1-4)Gal(b1-3)GlcNAc(b1-2)Man(a1-3)[Gal(a1-4)Gal(b1-3)GlcNAc(b1-2)Man(a1-6)]Man(b1-4)GlcNAc(b1-4)GlcNAc
# How it was run: as §1
# [16] = target: Gal(a1-4)Gal(b1-4)GlcNAc(b1-3)Gal(b1-4)Glc
# How it was run: as §1
# Gal(a1-4)GlcNAc = target: Gal(a1-4)GlcNAc
# How it was run: as §1
# Gal(b1-3)GlcNAc(b1-2)Man = target: Gal(b1-3)GlcNAc(b1-2)Man
# How it was run: as §1
# [17] = target: Gal(b1-3)GlcNAc(b1-2)[Gal(b1-3)GlcNAc(b1-6)]Man(a1-6)[Gal(b1-3)GlcNAc(b1-2)Man(a1-3)]Man(b1-4)GlcNAc(b1-4)GlcNAc
# How it was run: as §1
# [18] = target: Gal(b1-3)GlcNAc(b1-3)Gal(b1-3)GlcNAc
# How it was run: as §1
# [19] = target: Gal(b1-3)GlcNAc(b1-3)Gal(b1-4)[Fuc(a1-3)]GlcNAc
# How it was run: as §1
# [20] = target: Gal(b1-3)GlcNAc(b1-6)Gal(b1-4)GlcNAc
# How it was run: as §1
# [21] = target: Gal(b1-3)GlcNAc(b1-6)GalNAc
# How it was run: as §1
# Gal(b1-4)GlcNAc = target: Gal(b1-4)GlcNAc
# How it was run: as §1
# [22] = target: Gal(b1-4)GlcNAc(a1-6)Gal(b1-4)GlcNAc
# How it was run: as §1
# Gal(b1-4)GlcNAc(b1-2)Man = target: Gal(b1-4)GlcNAc(b1-2)Man
# How it was run: as §1
# [23] = target: Gal(b1-4)GlcNAc(b1-2)Man(a1-3)Man(b1-4)GlcNAc(b1-4)GlcNAc
# How it was run: as §1
# [24] = target: Gal(b1-4)GlcNAc(b1-2)Man(a1-3)[GlcNAc(b1-2)Man(a1-6)]Man(b1-4)GlcNAc(b1-4)GlcNAc
# How it was run: as §1
# [25] = target: Gal(b1-4)GlcNAc(b1-3)Gal(b1-4)Glc
# How it was run: as §1
binder,measurement,setting,value
PX14379A-bvu-539-28-539 (Bacteroides vulgatus) (protein) EPYSEIIEEDYVPTEADEIALLATTYSQLRFVMDWYGLFDLQEESGDVIVTPTRPNGWDDGGTYKQMHKHTWDNQQGQPQSIWDYCYKGIANANKILKRADEGFFTEESKPKVVAEVKGVRALWYSILCDTHGNIPIQTSFSEEVPVQSTRKQVFDFIINELKEVMPNLPTEVNKSTYGRLTQWGAKCLMARMYLNAGVYTGTPMWNECLEQCNDIINSGLFSLETNYTDIFKTENSGCVETIFAIPYDEVYNEGDNNGPVFGAHMKFLSSNSRKVFNMQTTPWGGSAANPQFINSYDPDDMRLKYTWLQGDQYSPDGVLITTFPNKLPSIYKTDTDDGYRVGKYEIKVGAKSLLSNDFPYFRYTEVLLMKAECLLRLGQNETEAAHIVSQIRERAFRESAHPEKATVDAAWLKGDTHINYGTLDEKGQIDDAGNTEVVELGGLYDEWGWEFAAEARRRTDMIRFGTYQKKSWFNHTPTANDLNGNSILFPIHLDHLNTNPNLQQNPGYAGK,glycan array binding signal (z-score),Fuc(a1-2)Gal(b1-3)GalNAc,-0.448
same,glycan array binding signal (z-score),[1],-0.426
same,glycan array binding signal (z-score),Fuc(a1-2)Gal(b1-3)GlcNAc,-0.263
same,glycan array binding signal (z-score),[2],8.31
same,glycan array binding signal (z-score),[3],-0.301
same,glycan array binding signal (z-score),Fuc(a1-2)Gal(b1-4)Glc6S,-0.232
same,glycan array binding signal (z-score),[4],2.29
same,glycan array binding signal (z-score),[5],-0.419
same,glycan array binding signal (z-score),[6],9.25
same,glycan array binding signal (z-score),[7],-0.199
same,glycan array binding signal (z-score),[8],-0.231
same,glycan array binding signal (z-score),[9],-0.215
same,glycan array binding signal (z-score),[10],-0.369
same,glycan array binding signal (z-score),[11],1.23
same,glycan array binding signal (z-score),[12],-0.321
same,glycan array binding signal (z-score),[13],-0.44
same,glycan array binding signal (z-score),Fuc(a1-4)GlcNAc,-0.18
same,glycan array binding signal (z-score),[14],3
same,glycan array binding signal (z-score),[15],0.016
same,glycan array binding signal (z-score),[16],-0.391
same,glycan array binding signal (z-score),Gal(a1-4)GlcNAc,-0.226
same,glycan array binding signal (z-score),Gal(b1-3)GlcNAc(b1-2)Man,0.056
same,glycan array binding signal (z-score),[17],5.87
same,glycan array binding signal (z-score),[18],0.03
same,glycan array binding signal (z-score),[19],-0.515
same,glycan array binding signal (z-score),[20],-0.27
same,glycan array binding signal (z-score),[21],-0.344
same,glycan array binding signal (z-score),Gal(b1-4)GlcNAc,-0.29
same,glycan array binding signal (z-score),[22],-0.203
same,glycan array binding signal (z-score),Gal(b1-4)GlcNAc(b1-2)Man,-0.28
same,glycan array binding signal (z-score),[23],0.346
same,glycan array binding signal (z-score),[24],3.64
same,glycan array binding signal (z-score),[25],-0.017
